Measured values as given in the supplement of paper PMC6555819.

The sequences below were run on VDR:RXRa (NR concentration 270 nM, RXRa partner concentration 90 nM) (assay: PBM binding z-score (relative to random genomic background probes); higher = stronger binding; sequences stand for … in GC…GCGATTGACAGCGTAGAATGAAGG).
Method in brief: (§1)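 Regression normalization was applied to scanned fluorescence from custom Agilent 4×180K protein-binding microarrays. Before scanning, arrays were incubated 1 h with ligand-free nuclear receptor dimers, and binding was detected with antibodies against each partner (one per run). Binding z-scores use the random background probes as reference.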

In order of rising PBM binding z-score:
1. CATACAGAGTCAGCTAGGCCAGAGTAGGGACGGC  -0.518
2. CCTACTGGGCCACGAAAGGACATTGATTCAGTGA  -0.289
3. GTACCAACGTGAATAGGTCGTTGATGAGTAGGCG  -0.204
4. CCCGACAGGTGAGAAGGTAACTCAGCCTCGATTA  -0.17
5. TGAATGAGGTAAAAGATCAGGGAACGTGGCGTCG  -0.131
6. GCAACTGGGGCATCAGCAGGTTACCATAACTTAA  -0.109
7. TCGAGTATGTTACCAATGGGGCATTCAGCTTTCT  -0.0704
8. GCTGCTAGGTCAGGTTGCTCAGCTAACGGGTACG  0.0611
9. ATCTCTAGGTAACCAACTTCAGTGAATGCCGAAC  0.0615
10. TCTTGTAGATCAGCAGGTTAAGACAGCTGGCCAA  0.176
11. GCTGCTAGGTCAGGTTGGACAGCTAACGGGTACG  0.304
12. TCTTGTAGATCAACAGGACGTTAAGAAAGATCGA  0.305
13. CCGACTGTGGCAGAAAGGTTACCATACCATCCGG  0.378
14. TTACCAAGGTGAGCTGAGGTCTTTGATCCAACTC  0.497
15. ATCTCTAGGTAAAGTTCGGTGAAAGATCGATAGA  0.603
16. GGAACGAGGGCATAGTTGATAGCATCTGTCGACG  0.655
17. TCGCCTAGGTCAGATCGGGCCAGTATACGCTATA  0.717
18. ACTCGCAGGCCAAGTTTGGGTCACTCAAACAAAG  0.787
19. ACTATTGGTTGAGACGAGGGCAACCGATAGGTTG  0.873
20. CCTATTAGTTGACCATAAGCGCAACCGAAGCTCG  1.05
21. AGAATGAGGTTATACGTAGATTAGGGAAGAAAGT  1.44
22. ATCTCTAGGTAAAAGTTCAGGGAATCCCGAGGAT  1.54
23. ATATGTAGGTTATCGGGTAATTCAGTTTGCGCAT  1.54
24. CCTGCTAGGTCATGGTCGGCTAATCTACAGTATG  1.57
25. TCATATAGGTAAAAGGTGAAAGCCGGTGTGGTAA  1.62
26. CCGACAGGGGCAGAAAGGTTACCATACCATCCGG  1.75
27. TCTGCTAGGTCATTTGGTCAGCTAACGAGCTGCC  2.21
28. CGAACTAGGTCATTGACAGGACAGTGCATAGTAA  2.5
29. TCGAGTAGGTCACCAATGGGGCATTCAGCTTTCT  2.62
30. AGTCAAAGTTCACTAGGTAACGAAAGATTCAGCT  3.25
31. CTCGAAAGGTCGTGCTCGGGTGAGTATACCAAAC  3.43
32. ACTAGCAGGCCAAGGGTCACACAAGATTAGTCCG  3.53
33. ATATGTAGGTTACATCCGGGTCATTCCGGCTATG  3.88
34. CCAACTGGGCCATTCAGAGGTCATTGATCATATG  3.92
35. CCTAGTTGGTCAGGAGGTCACACAACGGATATGA  3.97
36. ATATGTAGGTTACACCCGGGTCATTCAGGCTATG  4.27
37. ACTAGATGGTCAGCTGAGGTCACACACAATTCGG  4.7
38. CGTCCAAGGTCAAGGCTAGGTCAGTGAAAGCATT  5.06
39. CAGACTAGGTCACGAAAGGTCAAAGTCGAATGAC  6.8

The sequences below were run on VDR homodimer (NR concentration 270 nM) in the same assay as above.
Method in brief: as §1

In order of rising PBM binding z-score:
1. TTACCAAGGTGAGCTGAGGTCTTTGATCCAACTC  -0.646
2. CATACAGAGTCAGCTAGGCCAGAGTAGGGACGGC  -0.481
3. TGAATGAGGTAAAAGATCAGGGAACGTGGCGTCG  -0.398
4. TCTTGTAGATCAACAGGACGTTAAGAAAGATCGA  -0.395
5. TCGAGTATGTTACCAATGGGGCATTCAGCTTTCT  -0.375
6. CCGACTGTGGCAGAAAGGTTACCATACCATCCGG  -0.259
7. GTACCAACGTGAATAGGTCGTTGATGAGTAGGCG  -0.24
8. TCTTGTAGATCAGCAGGTTAAGACAGCTGGCCAA  -0.184
9. TCGCCTAGGTCAGATCGGGCCAGTATACGCTATA  -0.139
10. CCCGACAGGTGAGAAGGTAACTCAGCCTCGATTA  -0.11
11. TCATATAGGTAAAAGGTGAAAGCCGGTGTGGTAA  -0.0743
12. GCAACTGGGGCATCAGCAGGTTACCATAACTTAA  -0.0433
13. CCTACTGGGCCACGAAAGGACATTGATTCAGTGA  -0.0244
14. TCGAGTAGGTCACCAATGGGGCATTCAGCTTTCT  0.0095
15. ATCTCTAGGTAACCAACTTCAGTGAATGCCGAAC  0.195
16. GCTGCTAGGTCAGGTTGCTCAGCTAACGGGTACG  0.297
17. CCGACAGGGGCAGAAAGGTTACCATACCATCCGG  0.344
18. CCTGCTAGGTCATGGTCGGCTAATCTACAGTATG  0.379
19. GCTGCTAGGTCAGGTTGGACAGCTAACGGGTACG  0.386
20. ACTCGCAGGCCAAGTTTGGGTCACTCAAACAAAG  0.548
21. CCTATTAGTTGACCATAAGCGCAACCGAAGCTCG  0.721
22. ATCTCTAGGTAAAGTTCGGTGAAAGATCGATAGA  0.916
23. CTCGAAAGGTCGTGCTCGGGTGAGTATACCAAAC  0.996
24. ACTATTGGTTGAGACGAGGGCAACCGATAGGTTG  1.02
25. AGAATGAGGTTATACGTAGATTAGGGAAGAAAGT  1.09
26. GGAACGAGGGCATAGTTGATAGCATCTGTCGACG  1.18
27. ATATGTAGGTTATCGGGTAATTCAGTTTGCGCAT  1.3
28. ACTAGCAGGCCAAGGGTCACACAAGATTAGTCCG  1.42
29. TCTGCTAGGTCATTTGGTCAGCTAACGAGCTGCC  1.49
30. ATCTCTAGGTAAAAGTTCAGGGAATCCCGAGGAT  1.7
31. CGAACTAGGTCATTGACAGGACAGTGCATAGTAA  1.86
32. CCTAGTTGGTCAGGAGGTCACACAACGGATATGA  2.5
33. CGTCCAAGGTCAAGGCTAGGTCAGTGAAAGCATT  2.58
34. ATATGTAGGTTACACCCGGGTCATTCAGGCTATG  2.67
35. ATATGTAGGTTACATCCGGGTCATTCCGGCTATG  2.99
36. CCAACTGGGCCATTCAGAGGTCATTGATCATATG  3.31
37. ACTAGATGGTCAGCTGAGGTCACACACAATTCGG  3.61
38. AGTCAAAGTTCACTAGGTAACGAAAGATTCAGCT  3.69
39. CAGACTAGGTCACGAAAGGTCAAAGTCGAATGAC  4.05
